# In the library only some 2.4% were active in any assay of this set; here they are far more common.
# M1 PAM: potentiates human M1 receptor response to acetylcholine; activation, % at 3 µM; P11229; CHO-K1 hM1, Fluo-8 calcium fluorescence, ACh EC20; 0% = ACh EC20, 100% = maximal ACh; AID 588819; 0.088% of 360,000 active; in the data active = activation above about 19%, passing the limit was not always enough
# Target sequence (P11229 whole entry, looked up): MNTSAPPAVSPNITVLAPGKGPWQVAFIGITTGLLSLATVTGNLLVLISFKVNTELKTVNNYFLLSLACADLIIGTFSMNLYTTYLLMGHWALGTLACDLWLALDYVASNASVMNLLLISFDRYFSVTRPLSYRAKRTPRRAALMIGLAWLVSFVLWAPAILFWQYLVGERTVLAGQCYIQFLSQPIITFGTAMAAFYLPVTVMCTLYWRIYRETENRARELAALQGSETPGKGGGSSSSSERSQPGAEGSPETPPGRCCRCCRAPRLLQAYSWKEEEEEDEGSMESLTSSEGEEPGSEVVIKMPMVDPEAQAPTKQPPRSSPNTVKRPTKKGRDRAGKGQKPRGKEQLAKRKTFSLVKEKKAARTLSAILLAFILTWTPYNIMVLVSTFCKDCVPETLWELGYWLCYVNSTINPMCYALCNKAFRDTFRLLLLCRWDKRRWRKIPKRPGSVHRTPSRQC
# CHRM1 antagonist: antagonists of human M1 muscarinic receptor; P11229; CHO-K1 hM1, Fluo-8 calcium fluorescence, ACh EC80 antagonist; inhibition, % at 3 µM; 1.3% of 360,000 active; AID 588852;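 active = percent inhibition above its own plate's cutoff, namely the mean of that plate's compound wells plus 3 SD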;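 also: peak over basal fluorescence ratio during 140 s after agonist addition; 0% = ACh EC80 plus DMSO and 100% = DMSO alone without agonist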
# CHO-K1 Ca antag: M1 antagonist counterscreen hit in parental CHO-K1 cells; ATP-induced calcium, Fluo-8 fluorescence; inhibition, % at 3 µM; 0.6% of 360,000 active;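 active = inhibition above a per-plate cutoff, the plate's mean sample inhibition plus 3 SD, cut at about 24% in these data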;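 also: 0% = DMSO plus EC80 ATP and 100% = DMSO alone without ATP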
# M1 PAM parental: M1 PAM counterscreen hit in parental CHO-K1 cells. activation, % at 3 µM. AID 602247. 0.02% of 360,000 active. ATP EC20, Fluo-8 calcium fluorescence; 0% at ATP EC20, 100% at ATP max;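 active = activation above the run cutoff, the mean activation of all test compounds plus 3 SD, cut at about 40% in these data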;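 also: peak over basal fluorescence ratio in a 140 s read after ATP addition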
# CHO-K1 Ca ag: nonselective activator or artifact in parental CHO-K1 cells | Fluo-8 calcium fluorescence; scaled to maximal ATP response, vehicle zero | activation, % at 3 µM | 0.48% of 360,000 active | AID 602248; in the data active = activation above about 15%;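 also: untransfected CHO-K1 host cells lacking M1 receptor as counterscreen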
# CHRM1 agonist: human M1 muscarinic receptor agonism; CHO-K1 hM1, Fluo-8 calcium fluorescence, agonist mode; 0% DMSO, 100% acetylcholine EC100; activation, % at 3 µM; 0.33% of 360,000 active;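 active = activation above the run's mean compound activation plus 3 SD, cut at about 16% in these data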;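 also: peak over basal fluorescence ratio within a 140 s kinetic read after compound addition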
# An asterisk follows results filed as active; . = no result shown.
SMILES,M1 PAM,CHRM1 antagonist,CHO-K1 Ca antag,M1 PAM parental,CHO-K1 Ca ag,CHRM1 agonist
COc1ccccc1-n1c(-c2cccs2)nc2ccccc2c1=O,4,-5,-21,15,0,-3
CCOC(C(=O)OCC(O)CN(CC)CC)(c1ccccc1)c1ccccc1 (configuration not stated),2,-2,-11,17,1,-6
CCCC[N+]1(C)[C@@H]2CC(OC(=O)[C@H](CO)c3ccccc3)C[C@H]1[C@@H]1O[C@@H]12 (some centres not stated),-26,98*,-1,-1,0,-7
CC(C)(C)c1ccc(CSc2cnn(C(C)(C)C)c(=O)c2Cl)cc1,-6,27,32*,-10,18*,4
COc1ccc(CNCCc2ccc(Cl)cc2Cl)cc1,7,-12,-10,25,1,-5
COc1cc(CNCCc2c[nH]c3ccccc23)cc(OC)c1,-3,6,25*,-1,2,-4
COC(=O)[C@@H](c1ccccc1)C1CCCCN1 (some centres not stated),-5,12,-1,-3,0,-14
CCN(CC)CCOC(=O)c1ccc(N=Cc2c(O)[nH]c(=O)[nH]c2=O)cc1,-15,22*,24*,-6,0,-7
C/C=C1\NC(=O)[C@@H](NC(=O)[C@H](CCc2ccc(O)cc2)NC(=O)[C@H](C)NC(=O)[C@H](O)CO)[C@@H](C)OC(=O)[C@H](C(C)C)NC(=O)[C@H](Cc2ccc(O)cc2)N(C)C(=O)[C@H](Cc2ccccc2)N2C(=O)C(CC[C@H]2O)NC1=O (some centres not stated),5,-5,10,-11,0,-4
O=[N+]([O-])c1cccc(CN2CCN(Cc3ccc(Br)cc3)CC2)c1,-29,27*,8,-4,6,-12
Cc1cc(C=C(C#N)C#N)ccc1N1CCCC1,-13,13,14,-5,16*,3
CCOc1cc2c(cc1OCC)-n1cccc1C(c1ccc(F)cc1)NC2 (configuration not stated),1,3,-9,6,5,-7
O=C(Cc1ccccc1)N1CCN(Cc2ccc([N+](=O)[O-])cc2)CC1,-11,17,15,-13,0,-5
CN1CCC(O)(c2cccs2)C(C(=O)c2cccs2)C1 (configuration not stated),6,-16,-4,3,1,0
CN1C(=O)C(O)N=C(c2ccccc2)c2ccccc21 (configuration not stated),-25,38*,-6,-10,0,-11
C[C@]12CCC3C(CC[C@H]4C[C@H](OC(=O)c5cccnc5)CC[C@]34C)C1CCC2=O (some centres not stated),3,-12,-20,11,0,-5
FC(F)(F)c1ccc2c(c1)N(CCCN1CCN(CCCl)CC1)c1ccccc1S2,-18,42*,4,10,0,-5
CC[N+]12CCC(CC1)C(C(O)(c1ccccc1)c1ccccc1)C2 (configuration not stated),-23,98*,-13,22,1,-6
O=c1[nH]c(=O)n(CCc2ccccc2)c(O)c1C=NCCCn1ccnc1,3,-7,62*,-6,0,-5
CC(=O)O[C@H]1CC[C@@]2(C)[C@H](C1)C(=O)C[C@H]1[C@@H]3CC[C@@H]4[C@@H](CN5C[C@@H](C)CC[C@H]5[C@@]4(C)O)[C@@H]3C[C@@H]12,-33,100*,23,-12,1,-12
COc1cccc(C(=O)C2CCCN(Cc3cccc4c3OCO4)C2)c1 (configuration not stated),-29,65*,7,5,3,-10
COc1ccccc1OCC(=O)N1CCCC(N2CCN(c3ccc(F)cc3)CC2)C1 (configuration not stated),-3,10,1,1,1,-4
CCN1/C(=C/C=C/C2=[N+](CC)c3ccccc3C2(C)C)C(C)(C)c2ccccc21,-28,100*,95*,-15,437*,460*
Cc1ccc(C(O)(c2ccc(C)c(C)c2)C2CN3CCC2CC3)cc1C (configuration not stated),-6,12,10,6,1,-9
Oc1ccc(Cl)cc1,5,-39,1,9,1,0
O=C(C[N+]12CCC(CC1)C(OC(=O)c1ccccc1)C2)c1ccc([N+](=O)[O-])cc1 (configuration not stated),-6,12,-8,21,1,4
CC(Cc1ccccc1Sc1ccccc1)N(C)C (configuration not stated),-24,98*,-6,23,2,-10
C[n+]1c(-c2ccccc2)cc(CCCCc2cc(-c3ccccc3)[n+](C)c(-c3ccccc3)c2)cc1-c1ccccc1,-19,55*,-6,-1,0,-5
COC(=O)Cn1cc(/C=C2\C(=O)NC(=O)N(c3ccc(OC)cc3)C2=O)c2ccccc21,-2,9,-5,10,3,-3

# Screening data as filed in PubChem BioAssay.
